Data as given in PubChem BioAssay (Tox21).
Values joined by “and” are separate entries in the source; they are usually repeats but may differ in a detail not shown here. Equal values may be shown once. Records with an inconclusive call do not appear. Where a call stands in place of a potency, no number is given. Active and inactive are the calls of the source. Calls come from the whole dose curve.

experiment: qHTS assay to identify small molecule agonists of H2AX - cell viability counter screen (AID 1224847); conditions: CHO-K1 viability, CellTiter-Glo luminescence, 3 h; series mostly up to 154 µM; note: nearly all actives have a fitted effect of over 30% in size
From the text: National Center for Advancing Translational Sciences [NCATS]
NIH Chemical Genomics Center [NCGC]
U.S. Environmental Protection Agency [EPA]
National Institutes of Environmental Health Sciences [NIEHS]
National Toxicology Program [NTP]
U.S. Food and Drug Administration [FDA]
HTRF phospho-H2AX (Ser139) assay (Cisbio Bioassays, US) enables the quantitative detection of the histone variant H2AX when phosphorylated on serine 139. When double-stranded DNA breaks, either by ionizing radiation or endogenous physiological processes, H2AX becomes phosphorylated at Ser139. This phospho-Ser139 serves as a sensitive biomarker for the detection of such breaks, localizing the site of DNA repair. So, HTRF phospho-H2AX Ser139 is a pertinent assay to study genome stability, the cell cycle, DNA repair, and it serves as a biomarker for cancer, and to understand aging. Wild type CHO-K1 cells were used to identify the inducers of Phospho-H2AX Ser 139 from the Tox21 compound collections. Also cytotoxicity of the Tox21 10K compound library against the CHO-K1 cell line was tested by measuring the cell viability using CellTiter-Glo assay (Promega, Madison, WI).
Tox21 Assay Protocol Summary:
The CHO-K1 cells suspended in culture medium containing 10% FBS were dispensed at 1000 cells/ 3 ul/well in 1536-well white wall/solid bottom plates (Greiner Bio-One North America, NC) using a Multidrop Combi (Thermo Fisher Scientific Inc., Waltham, MA). After the assay plates were incubated at 37C overnight, 23 nl of compounds at 15 concentrations (from 5-48 columns) or positive control (from 1 to 4 columns) were transferred to the assay plates using a Pintool station (Wako, San Diego, CA) into each well resulting in a final DMSO concentration of 0.76%. After 3hr incubation at 37C, 3 uL/well CellTiter-Glo luminescent cell viability reagent (Promega Corporation, Madison, WI) was added using a Flying Reagent Dispenser (FRD) (Aurora Discovery, CA). After incubation at room temperature for 30 min, the luminescence intensity was read using a ViewLux plate reader (PerkinElmer, Waltham, MA).
Potency is the fitted concentration of half-maximal effect.

Structure (SMILES) | Potency
CC(C)=CCCC(C)CCOC(=O)C(C)C (stereo not given) | inactive
CSc1c(Cl)c(Cl)c(Cl)c(Cl)c1Cl | inactive
CCCCCCOc1cc(C)c(O)c(C)c1C | 102 µM (active)
Cc1cc(=O)[nH]c(=O)[nH]1 | inactive
c1cc(OCC2CO2)cc(OCC2CO2)c1 (stereo not given) | inactive
C/C=C/c1ccc(OC)c(OC)c1 | inactive
Clc1cc(Cl)c(-c2c(Cl)c(Cl)cc(Cl)c2Cl)cc1Cl | inactive
CCO[Si](C)(C)OCC | inactive
O=C[C@H](O)[C@H](O)[C@H](O)CO | inactive
CCC(=O)OCCc1ccccc1 | inactive
Cn1cnc2ncnc(N)c21 | inactive
Cc1ccc(O)cn1 | inactive
C=CC/C=C/C/C=C/C/C=C/C | inactive
CC(=O)c1ccccc1N | inactive
C[C@H]1O[C@@H](O[C@H]2[C@@H](O)C[C@H](O[C@H]3[C@@H](O)C[C@H](O[C@H]4CC[C@@]5(C)[C@H](CC[C@@H]6[C@@H]5C[C@@H](O)[C@]5(C)[C@@H](C7=CC(=O)OC7)CC[C@]65O)C4)O[C@@H]3C)O[C@@H]2C)C[C@H](O)[C@@H]1O | inactive
OCCC(O)CO (stereo not given) | inactive
CCC(C)c1ccccc1 (stereo not given) | inactive
CCCCCCCCCCCCN(CCO)CCO | 100 µM (active)
CCc1cccc(CC)c1N(COC)C(=O)CS(=O)(=O)O | inactive
c1ccc(Sc2ccccc2)cc1 | inactive

Structure (SMILES) | Potency
CCCC(O)C(O)CO (stereo not given) | inactive
Cc1ccc(-n2[nH]c(C)c(N=Nc3cccc(-c4cccc(C(=O)O)c4)c3O)c2=O)cc1C | inactive
C(=C/c1ccccc1)/c1ccccc1 | inactive
O=C1C=CC(=O)N1c1ccccc1 | 45 µM (active)
C1CC(COCC2CO2)CCC1COCC1CO1 (stereo not given) | inactive
CCOCN(C(=O)CS(=O)(=O)O)c1c(C)cccc1CC | inactive
Cc1cccc(Br)c1 | inactive
C[C@]12CC[C@H]3C(=CCc4cc(O)ccc43)[C@@H]1CCC2=O | 101 µM (active)
CC1(C)COCN1 | inactive
CCCCCCCOC(=O)c1ccc(O)cc1 | 101 µM (active)
O=C(Nc1ccc(Cl)cc1)Nc1ccc(Cl)c(C(F)(F)F)c1 | 22 µM (active)
CN1[C@@H]2CC[C@@H]1CC(OC(=O)C(CO)c1ccccc1)C2 (stereo not given in full) | inactive
CCCCC(CC)COC(=O)c1ccc(O)cc1 (stereo not given) | 89.4 µM (active) and 80 µM (active)
C/C=C/CO | inactive
CN1CN(C)CN(C)C1 | inactive
CCc1ccc(C)nc1 | inactive
Cc1occc1SSc1ccoc1C | inactive
c1ccc2c(c1)CCC2 | inactive
CCC1CCCCC1 | inactive
c1ccc(Nc2cccc3ccccc23)cc1 | 115 µM (active) and 113 µM (active)
